Screens as filed in PubChem.
Sampled rows, rich in hits. Any-hit rate of the full collection: about 2.1%.
aSyn 5UTR inh – MLPCN primary screen, SNCA 5' untranslated region; actives 0.82% (n = 300,000); inhibition, % (tested at 7.5 µM); alpha-synuclein 5'UTR reporter, inhibitor activity; AID 1813, 2009; in the data active = inhibition above about 60%;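 also: H4 neuroglioblastoma cells stably carrying SNCA 5'UTR luciferase fusion; 0% = DMSO wells and 100% = positive control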
IEC-6 tox – cytotoxicity in IEC-6 intestinal epithelial cells, primary screen, cytotoxicity control for KLF5 inhibitor project, cell-based, luminescence | IEC-6 cytotoxicity, luminescence viability | inhibition, % at 5 µM | actives 0.78% (n = 290,000); in the data active = inhibition above about 22%;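 also: 0% = plate median of test compound wells and 100% = cytotoxic reference compound wells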
BaF3 tox – parental Ba/F3 cell viability inhibition, counter-screen for JAK2V617F inhibitor project, murine pro-B, CellTiter-Glo luminescence; AID 1486, 2009; actives 1.1% (n = 220,000); CellTiter-Glo ATP luminescence; inhibition, % at 5.6 µM;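 active = inhibition above a per-campaign cutoff, the mean inhibition of all tested compounds plus 3 SD, cut at about 27% in these data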;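 also: 0% = DMSO wells and 100% = JAK Inhibitor I control wells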
KLF5 inhibitor – KLF5 expression inhibitors, primary screen, DLD-1 cells, luminescence | AID 1700, 2009 | actives 0.23% (n = 290,000) | inhibition, % at 5 µM | DLD-1 KLF5 promoter-luciferase reporter;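 active = inhibition above a per-plate limit of that plate's mean compound inhibition plus 3 SD, cut at about 60% in these data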;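 also: 0% = DMSO wells and 100% = LY294002 at 200 µM; higher means less KLF5 promoter-driven luciferase light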
APP transl inh – inhibitors of APP translation via 5'UTR reporter, primary screen, APP 5'UTR luciferase, SH-SY5Y cells | inhibition, % at 2 µM | actives 0.82% (n = 190,000) | SH-SY5Y APP 5'UTR-luciferase reporter, luminescence | AID 1285, 2008;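 active = inhibition above a set limit, derived from the sample mean plus 3 SD, cut at about 45% in these data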
Ba/F3 V617F tox – reduced viability of JAK2V617F-dependent Ba/F3 cells, primary screen, JAK2V617F inhibitor project, cell-based, Ba/F3 EpoR-JAK2V617F, luminescence; ATP luminescence; inhibition, % at 5.6 µM; actives 1.1% (n = 220,000); AID 1446, 2008;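 active = inhibition above the campaign mean plus 3 SD over all tested compounds, cut at about 24% in these data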;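 also: cytokine-independent growth of Ba/F3 cells driven by EpoR plus mutant JAK2; 0% = DMSO-treated cells and 100% = JAK inhibitor I control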
BaF3 parental 2 – parental Ba/F3 cell viability inhibition, counter-screen for JAK2V617F inhibitor project, murine pro-B, CellTiter-Glo luminescence | shares compounds with Ba/F3 V617F tox | cells kept alive by added IL-3 | inhibition, % at 5.6 µM | actives 31% (n = 580) | AID 1520, 2009;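 active = cell growth inhibition above the hit limit set in the earlier mutant JAK2 cell screen, cut at about 27% in these data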;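 also: plate controls were DMSO-treated cells for no effect and JAK Inhibitor I control wells for full effect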
JAK2V617F confrm – viability loss in Ba/F3 EpoR-JAK2V617F cells, confirmation, JAK2V617F inhibitor project, cell-based, luminescence, triplicate | inhibition, % at 5.6 µM | CellTiter-Glo luminescence | actives 66% (n = 580) | shares compounds with Ba/F3 V617F tox;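 active = mean inhibition above the hit cutoff derived in the earlier primary screen, cut at about 25% in these data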;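 also: 0% = DMSO-treated cells and 100% = JAK inhibitor I control wells; higher means lower luminescence from reduced cell ATP and viability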
Starred values were filed as active, the others as inactive; . = no result given.

SMILES	aSyn 5UTR inh	IEC-6 tox	BaF3 tox	KLF5 inhibitor	APP transl inh	Ba/F3 V617F tox	BaF3 parental 2	JAK2V617F confrm
COc1ccc(-c2ccc3nnc(SCC(N)=O)n3n2)cc1	10.9	3.4	6.9	-6.2	-27.0	3.6	.	.
Cc1[nH]c(=O)nc2c1CCC2	-4.0	2.3	0.2	-14.8	-20.0	30.1*	-7.0	-10.2
COc1cc(/C=C2\SC(=S)N(CC(=O)NC(C)(C)C)C2=O)cc(OC)c1OC	-17.3	5.2	5.1	-11.6	4.3	102.4*	-6.7	9.0
COc1ccc(C(=O)OCC(=O)NCc2ccccc2)c(OC)c1OC	7.7	-4.0	4.6	-28.4	-21.8	102.5*	-5.3	-3.5
O=C(NC1(C(F)(F)F)Oc2ccccc2O1)N1CCCC1	-43.5	7.0	23.1	2.0	14.6	40.5*	10.1	36.0*
C=CCOc1c(Br)cc(CNc2ccc3[nH]c(=O)[nH]c3c2)cc1OCC	2.7	8.0	8.1	-0.9	3.3	32.0*	34.7*	73.8*
Cc1cc(O)c(C2=Nc3ccccc3SC(c3ccc(Cl)cc3)C2)c(=O)o1 (centres undefined)	-261.2	-0.4	2.2	-16.7	-111.9	-1.9	.	.
Cc1c(C(=O)NCC2CCCO2)oc2ccc(S(=O)(=O)N3CCCC3)cc12 (centres undefined)	3.1	0.0	5.6	11.6	7.0	2.1	.	.
CCCc1nc(C)cc(N2CCN(c3ccccc3)CC2)n1	-15.0	0.2	.	-29.7	.	.	.	.
CC1CCc2nc(NC(=O)Cc3cccs3)sc2C1 (centres undefined)	-160.1	-2.2	0.7	-93.9	-105.0	-2.4	.	.
CC(C(=O)Nc1ccc(C(N)=O)cc1)N1C(=O)c2ccccc2S1(=O)=O (centres undefined)	-7.8	.	.	.	.	.	.	.
CN1C(=O)C(O)(C2CCCCCC2=O)c2ccccc21 (centres undefined)	12.4	-1.1	.	-2.0	.	.	.	.
Cn1c(SCC(=O)N2CCOCC2)nc2c(c1=O)SCC2	-10.8	2.3	.	-19.0	.	.	.	.
Cc1ccc(S(=O)(=O)N2CCN(CC(O)c3ccccc3)CC2)cc1C (centres undefined)	-18.5	-5.4	7.1	-16.1	8.2	1.3	.	.
CN1/C(=C\C(=S)NC(=O)c2ccccc2Cl)C(C)(C)c2ccccc21	-25.7	7.7	62.9*	-37.8	-21.1	69.7*	.	.
Cc1nc2nc3c(c(=O)n2[nH]1)CCC3	10.8	-7.4	7.0	-31.4	16.8	-1.3	.	.
CC(C)N(Cc1cc2ccccc2[nH]c1=O)C(=O)C1CCCCC1	11.8	1.5	27.5*	-12.8	-26.1	-2.2	.	.
CN1C2C=C3C(C#N)=C(N)C(C#N)(C#N)[C@@H](c4cccc(F)c4)[C@@H]3C1CC2 (some centres undefined)	-2.4	-3.1	0.1	-16.8	2.1	-2.7	.	.
Cc1ccccc1OCCn1c(=S)[nH]c2c(N)ncnc21	3.4	2.1	.	-0.7	.	.	.	.
COc1ccc(-c2nnc(NC(=O)c3ccc(S(=O)(=O)N4CCc5ccccc5C4)cc3)o2)cc1	73.2*	-6.9	9.0	-21.4	3.5	5.5	.	.
O=C(Nc1ccc(S(=O)(=O)N2CCCC2)cc1)Nc1ccc(F)cc1F	-3.7	1.7	.	-39.5	.	.	.	.
CC(C)Cn1c(=O)c(C(=O)Nc2cnccn2)c(O)c2ccccc21	-2.9	-1.3	0.1	-2.3	0.1	-1.7	.	.
CCN(CC)c1ccc(NC(=O)CCCCC(=O)Nc2ccc(N(CC)CC)cc2)cc1	62.8*	.	.	.	.	.	.	.
CCOc1ccc(C(=O)N(Cc2ccc(OC)cc2)Cc2cc3cc(OC)ccc3[nH]c2=O)cc1	13.2	-2.7	3.8	-17.9	-20.1	46.5*	-2.6	-3.1
CN1/C(=C\C(=O)COC(=O)CN2C(=O)C3CC=CCC3C2=O)C(C)(C)c2ccccc21 (centres undefined)	0.7	-2.4	4.2	-17.3	-1.5	5.4	.	.
c1ccc(C2=Nn3c(nnc3-c3ccncc3)SC2)cc1	25.4	-4.6	1.0	-0.9	18.2	5.5	.	.
Fc1ccc(-n2cc(-c3ccccc3)c3c(N4CCOCC4)ncnc32)cc1	2.0	4.4	6.1	6.4	12.0	0.6	.	.
